Laboratory results as given in the supplement of paper PMC3724861.
The sample as a whole holds a higher share of hits than the screen did. The hit rate among all sequences tested is not known here. A number with no mark means an inactive call.

Tested on: T1, Caupolican (Caup) homeodomain DNA-binding domain
T1 sequence: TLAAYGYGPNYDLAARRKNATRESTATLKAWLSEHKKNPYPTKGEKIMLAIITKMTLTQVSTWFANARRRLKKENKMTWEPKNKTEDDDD
Assay: PBM E-score (8-mer, recovered from the published 9-mer minima) (E-score (dimensionless, -0.5 to 0.5)); Drosophila protein; higher = stronger relative binding preference, active = 0.31 or more
Method: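 Protein binding microarray (PBM): in vitro transcribed/translated Caupolican (Caup) homeodomain DNA-binding domain (residues 214-303) applied at 100 nM to a universal 8-mer PBM array (Agilent AMADID 015681). The 8-mer enrichment score (E-score, range -0.5 to 0.5) was computed, and each 9-mer score is the minimum E-score of its two constituent 8-mers. The E-score is the same for a 9-mer and its reverse complement; 0.31 is the stated binding threshold.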

Row | Sequence | PBM E-score
1 | GCCACCAA | -0.183
2 | CGAAGTCC | -0.149
3 | ATTAGGAA | 0.0485
4 | CGTGTCAA | 0.282
5 | ACCCGTAT | 0.0244
6 | GACAAGAC | 0.325 (active)
7 | ATTGTCCG | 0.122
8 | CGTCGGCC | -0.224
9 | ATAGACAC | 0.259
10 | TCTTGGCA | -0.0494
11 | ACGGATCG | 0.00507
12 | ACATAAAG | 0.215
13 | GCCATGGA | -0.137
14 | AAGTAGTA | 0.186
15 | GTACATAC | 0.307
16 | TCATACAA | 0.163
17 | TACACATA | 0.343 (active)
18 | AAGCATGT | 0.356 (active)
19 | TGCAGTAA | 0.0534
20 | TCATGGCA | -0.0694
21 | GTGGTTGA | 0.0698
22 | TCTCACAA | 0.048
23 | ACGAACAT | 0.349 (active)

Row | Sequence | PBM E-score
24 | AACAAGTT | 0.33 (active)
25 | GGAGTGGA | -0.133
26 | GCTGTGGA | -0.0809
27 | AGAGTCCC | -0.228
28 | ATATATTC | 0.192
29 | ATGAAAAA | 0.0536
30 | GGATGTAC | 0.305
31 | GTATGACA | 0.312 (active)
32 | CCGCGGCA | -0.192
33 | AATGTTCG | 0.154
34 | CTTACACA | 0.201
35 | TAGCACAA | 0.0785
36 | CGCGTGTA | 0.285
37 | TACATAGA | 0.278
38 | ACAGATAT | 0.159
39 | AGCTGTAA | 0.166
40 | CGTTGTAG | 0.154
41 | AACATTGT | ≥ 0.347 (active)
42 | ATGTATTA | 0.373 (active)
43 | AATACACG | 0.343 (active)
44 | AACAAACG | 0.114
45 | TAATTATA | 0.234
46 | CCGCTACA | 0.0971

Row | Sequence | PBM E-score
47 | AAACTACA | 0.331 (active)
48 | ACATGCGC | 0.288
49 | GATTACAA | 0.314 (active)
50 | CGTACAGA | 0.142
51 | TGGACACA | 0.199
52 | GAACACAC | 0.217
53 | GCTTATAC | -0.034
54 | GCACACAC | 0.0659
55 | ATCATGCC | 0.0227
56 | GACAAGTC | 0.236
57 | AGGTACTC | 0.085
58 | CTCCAACC | -0.171
59 | AAGCCAGG | -0.171
60 | CATGAACA | 0.32 (active)
61 | CTATTGAA | 0.0499
62 | CATGTGTA | 0.308
63 | GACTTGTA | 0.38 (active)
64 | CGTACAAG | 0.37 (active)
65 | AATGTAAG | 0.214
66 | CAACATGA | 0.344 (active)
67 | CGATATAC | 0.0606
68 | AAATACAA | 0.327 (active)
69 | CTGTAATC | 0.162

Row | Sequence | PBM E-score
70 | CCCGTCGG | -0.289
71 | CAGCTACG | -0.101
72 | CGTTGTCA | 0.251
73 | AAGAGACA | 0.124
74 | AATGTGTG | 0.142
75 | ACAAAGGA | 0.131
76 | GATGTGCA | 0.102
77 | CGATGTGC | -0.0367
78 | CACTGGAG | -0.159
79 | GCCTGGCC | -0.292
80 | ACATGCAG | 0.294
81 | CAACAAGC | 0.202
82 | CAATGTCA | 0.293
83 | ATACATTA | 0.219
84 | AGTAAGTG | 0.00023
85 | AACAAGCA | 0.308
86 | ATCATGAC | 0.233
87 | ACTACAGC | 0.149
88 | AAACATCT | 0.215
89 | GTCCCTAA | -0.0722
90 | GCATGCAC | 0.0682
91 | ATTGTCCA | 0.1
92 | AACATGGA | 0.325 (active)

Row | Sequence | PBM E-score
93 | CATGTTTC | 0.355 (active)
94 | CCATGTGA | 0.0957
95 | AGCTTCAC | -0.0515
96 | ATGTCATG | 0.353 (active)
97 | TACAGAAA | 0.17
98 | AAGAACAG | 0.172
99 | GTGACCGA | -0.0686
100 | GACATACA | 0.389 (active)
101 | ATTTACAG | 0.137
102 | ATGATGTC | 0.312 (active)
103 | AGAGGTAC | 0.0429
104 | GCGTGTAC | 0.367 (active)
105 | CGTCGTCA | -0.0203
106 | ACAGCGAG | -0.0026
107 | CACATGCA | 0.166
108 | CCTGTTCC | 0.0821
109 | GAACATAC | 0.331 (active)
110 | ACACGGAG | 0.131
111 | CCAGACAC | 0.05
112 | TTCACGAA | 0.0673
113 | TGTGAACA | 0.31 (active)
114 | GTGTAAAC | 0.293
115 | GGACAAGA | 0.264
